# Measurements taken from paper PMC7862700, “An all-to-all approach to the identification of sequence-specific readers for epigenetic DNA modifications on cytosine”.
# Columns and labels:
# Experiment in all cases: DAPPL (digital affinity profiling via proximity ligation, sequencing); 10 mM Tris-HCl pH 7.5, 50 mM NaCl, 1 mM DTT, 4% glycerol, room temperature, 30 min; GST-TFs on glutathione beads, 16-mer random dsDNA library, 0.1% formaldehyde crosslink after washing; high values mean tight binding
# FLI1 = target: T1, FLI1 (Homo sapiens, UniProt Q01543 1-452); details: protein: recombinant; tags: N-terminal GST; dsDNA, one strand shown
# T1 sequence: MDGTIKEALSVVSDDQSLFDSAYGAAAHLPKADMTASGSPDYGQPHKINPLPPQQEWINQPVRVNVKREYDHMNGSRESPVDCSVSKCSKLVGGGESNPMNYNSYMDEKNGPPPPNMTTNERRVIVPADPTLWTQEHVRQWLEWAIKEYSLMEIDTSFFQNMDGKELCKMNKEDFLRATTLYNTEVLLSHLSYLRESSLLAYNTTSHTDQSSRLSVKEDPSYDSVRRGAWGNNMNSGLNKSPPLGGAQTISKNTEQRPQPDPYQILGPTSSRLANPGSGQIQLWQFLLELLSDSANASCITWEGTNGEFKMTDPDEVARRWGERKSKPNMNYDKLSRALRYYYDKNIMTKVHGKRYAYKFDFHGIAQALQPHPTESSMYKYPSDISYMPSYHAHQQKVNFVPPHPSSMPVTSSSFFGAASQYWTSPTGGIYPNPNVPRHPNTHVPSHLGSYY
# Method in brief: (§1)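 GST fusions of human transcription factors were expressed in yeast and captured with glutathione beads. Once given DNA barcodes and pooled alongside a tag-only sample, they were incubated for 30 min at room temperature with 200 nmole of a random double-stranded 16-mer DNA library in Tris/NaCl/DTT/glycerol buffer, then washed, crosslinked (0.1% formaldehyde), proximity-ligated, PCR-amplified and sequenced on an Illumina NextSeq500. The binding signal of each hexamer is its read frequency for a factor divided by its frequency for the tag-only sample.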
# ELK1 = target: T2, ELK1 (Homo sapiens, UniProt P19419 1-428); details: protein: recombinant; tags: N-terminal GST; dsDNA, one strand shown
# T2 sequence: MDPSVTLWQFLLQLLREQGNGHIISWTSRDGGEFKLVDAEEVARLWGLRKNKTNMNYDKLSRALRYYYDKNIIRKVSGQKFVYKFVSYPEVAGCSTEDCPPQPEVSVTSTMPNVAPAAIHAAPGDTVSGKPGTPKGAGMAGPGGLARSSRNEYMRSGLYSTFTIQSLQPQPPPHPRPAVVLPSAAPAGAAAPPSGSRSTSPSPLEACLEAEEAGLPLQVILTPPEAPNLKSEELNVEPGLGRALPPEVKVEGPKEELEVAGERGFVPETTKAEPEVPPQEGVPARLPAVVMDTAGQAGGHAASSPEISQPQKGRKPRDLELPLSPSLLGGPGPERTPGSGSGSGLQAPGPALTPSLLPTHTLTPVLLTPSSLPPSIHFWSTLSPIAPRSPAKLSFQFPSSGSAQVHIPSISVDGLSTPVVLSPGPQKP
# Method in brief: as §1
# GABPA = target: T3, GABPA (Homo sapiens, UniProt Q06546 1-454); details: protein: recombinant; tags: N-terminal GST; dsDNA, one strand shown
# T3 sequence: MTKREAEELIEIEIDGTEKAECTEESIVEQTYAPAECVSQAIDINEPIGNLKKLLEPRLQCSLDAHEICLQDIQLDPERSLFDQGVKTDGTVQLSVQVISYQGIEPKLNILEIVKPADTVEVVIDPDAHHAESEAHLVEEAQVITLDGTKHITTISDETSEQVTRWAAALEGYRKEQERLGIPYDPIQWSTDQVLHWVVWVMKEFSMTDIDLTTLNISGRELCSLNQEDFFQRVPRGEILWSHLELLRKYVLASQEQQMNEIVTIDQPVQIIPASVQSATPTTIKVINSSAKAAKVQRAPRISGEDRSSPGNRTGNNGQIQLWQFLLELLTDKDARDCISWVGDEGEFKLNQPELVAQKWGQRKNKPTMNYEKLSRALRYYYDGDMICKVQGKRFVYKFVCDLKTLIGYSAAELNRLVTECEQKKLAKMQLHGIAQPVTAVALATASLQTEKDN
# Method in brief: as §1
# ERG = target: T4, ERG (Homo sapiens, UniProt P11308 1-479); details: protein: recombinant; tags: N-terminal GST; dsDNA, one strand shown
# T4 sequence: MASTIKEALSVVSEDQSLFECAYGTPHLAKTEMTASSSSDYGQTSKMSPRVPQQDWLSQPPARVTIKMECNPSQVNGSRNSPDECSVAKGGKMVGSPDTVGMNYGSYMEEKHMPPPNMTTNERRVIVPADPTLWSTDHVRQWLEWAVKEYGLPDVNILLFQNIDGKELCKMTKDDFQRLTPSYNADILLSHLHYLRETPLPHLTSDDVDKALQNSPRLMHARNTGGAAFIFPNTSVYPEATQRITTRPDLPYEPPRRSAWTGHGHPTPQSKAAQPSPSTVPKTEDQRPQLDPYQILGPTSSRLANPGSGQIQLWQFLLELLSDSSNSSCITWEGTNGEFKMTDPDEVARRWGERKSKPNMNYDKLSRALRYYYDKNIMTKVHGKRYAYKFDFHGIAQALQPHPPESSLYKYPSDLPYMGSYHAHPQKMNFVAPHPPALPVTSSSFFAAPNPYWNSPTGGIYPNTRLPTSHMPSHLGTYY
# Method in brief: as §1
# ELF1 = ELF1 (Homo sapiens, UniProt P32519 1-619); details: protein: recombinant; tags: N-terminal GST; dsDNA, one strand shown
# ELF1, sequence (P32519 whole entry): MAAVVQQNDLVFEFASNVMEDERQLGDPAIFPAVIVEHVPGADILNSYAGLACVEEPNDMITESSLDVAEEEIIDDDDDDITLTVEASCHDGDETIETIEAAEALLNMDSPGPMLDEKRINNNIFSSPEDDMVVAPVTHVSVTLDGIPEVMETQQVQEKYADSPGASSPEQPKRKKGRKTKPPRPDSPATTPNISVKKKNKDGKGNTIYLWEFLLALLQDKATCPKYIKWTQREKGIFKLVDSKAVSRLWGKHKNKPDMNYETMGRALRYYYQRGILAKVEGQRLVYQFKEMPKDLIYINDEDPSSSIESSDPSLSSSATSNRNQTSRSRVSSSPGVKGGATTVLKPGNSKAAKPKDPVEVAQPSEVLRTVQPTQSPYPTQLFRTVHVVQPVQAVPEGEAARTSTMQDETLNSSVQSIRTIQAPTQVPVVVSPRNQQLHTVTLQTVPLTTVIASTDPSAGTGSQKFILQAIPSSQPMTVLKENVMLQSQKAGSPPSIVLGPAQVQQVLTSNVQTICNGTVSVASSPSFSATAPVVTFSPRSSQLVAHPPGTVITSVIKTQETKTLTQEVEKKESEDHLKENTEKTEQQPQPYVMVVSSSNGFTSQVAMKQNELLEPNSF
# Method in brief: as §1
# EHF = target: T5, EHF (Homo sapiens, UniProt Q9NZC4 1-300); details: protein: recombinant; tags: N-terminal GST; dsDNA, one strand shown
# T5 sequence: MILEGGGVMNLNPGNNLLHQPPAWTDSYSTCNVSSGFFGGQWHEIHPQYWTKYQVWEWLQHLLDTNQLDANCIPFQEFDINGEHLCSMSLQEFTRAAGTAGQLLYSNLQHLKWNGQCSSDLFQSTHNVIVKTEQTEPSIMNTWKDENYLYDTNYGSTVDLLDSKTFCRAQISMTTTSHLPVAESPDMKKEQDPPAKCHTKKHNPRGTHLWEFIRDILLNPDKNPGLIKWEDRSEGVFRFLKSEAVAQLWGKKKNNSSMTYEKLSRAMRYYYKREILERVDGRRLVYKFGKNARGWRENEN
# Method in brief: as §1
# SPI1 = SPI1 (Homo sapiens, UniProt P17947 1-270); details: protein: recombinant; tags: N-terminal GST; dsDNA, one strand shown
# Method in brief: as §1
# SPIB = SPIB (Homo sapiens, UniProt Q01892 1-262); details: protein: recombinant; tags: N-terminal GST; dsDNA, one strand shown
# SPIB, sequence (Q01892 whole entry): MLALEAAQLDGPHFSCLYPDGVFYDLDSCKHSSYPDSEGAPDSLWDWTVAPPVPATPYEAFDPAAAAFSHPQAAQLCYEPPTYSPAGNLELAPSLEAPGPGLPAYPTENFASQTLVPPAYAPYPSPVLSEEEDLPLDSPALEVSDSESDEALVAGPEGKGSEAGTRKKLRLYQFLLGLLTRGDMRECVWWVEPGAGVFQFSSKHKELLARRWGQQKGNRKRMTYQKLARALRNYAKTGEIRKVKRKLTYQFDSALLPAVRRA
# Method in brief: as §1
# ELK3 = target: T6, ELK3 (Homo sapiens, UniProt P41970 1-407); details: protein: recombinant; tags: N-terminal GST; dsDNA, one strand shown
# T6 sequence: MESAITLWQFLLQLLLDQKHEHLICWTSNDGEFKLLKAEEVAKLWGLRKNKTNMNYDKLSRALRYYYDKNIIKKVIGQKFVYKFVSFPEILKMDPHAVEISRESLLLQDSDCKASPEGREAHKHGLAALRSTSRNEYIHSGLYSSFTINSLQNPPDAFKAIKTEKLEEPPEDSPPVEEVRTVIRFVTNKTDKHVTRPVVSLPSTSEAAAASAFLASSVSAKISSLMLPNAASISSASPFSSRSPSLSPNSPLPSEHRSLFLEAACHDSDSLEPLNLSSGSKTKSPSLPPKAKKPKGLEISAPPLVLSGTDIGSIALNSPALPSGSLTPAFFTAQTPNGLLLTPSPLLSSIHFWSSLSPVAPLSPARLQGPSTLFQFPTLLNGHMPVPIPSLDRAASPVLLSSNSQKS
# Method in brief: as §1
# FEV = target: T7, FEV (Homo sapiens, UniProt Q99581 1-238); details: protein: recombinant; tags: N-terminal GST; dsDNA, one strand shown
# T7 sequence: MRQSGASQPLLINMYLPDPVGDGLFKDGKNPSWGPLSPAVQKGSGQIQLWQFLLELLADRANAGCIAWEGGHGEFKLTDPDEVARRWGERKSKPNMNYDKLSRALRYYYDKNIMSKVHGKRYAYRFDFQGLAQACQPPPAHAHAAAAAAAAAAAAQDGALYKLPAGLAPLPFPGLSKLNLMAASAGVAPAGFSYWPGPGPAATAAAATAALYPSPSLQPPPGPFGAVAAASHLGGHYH
# Method in brief: as §1
# ETV5 = ETV5 (Homo sapiens, UniProt P41161 1-510); details: protein: recombinant; tags: N-terminal GST; dsDNA, one strand shown
# ETV5, sequence (P41161 whole entry): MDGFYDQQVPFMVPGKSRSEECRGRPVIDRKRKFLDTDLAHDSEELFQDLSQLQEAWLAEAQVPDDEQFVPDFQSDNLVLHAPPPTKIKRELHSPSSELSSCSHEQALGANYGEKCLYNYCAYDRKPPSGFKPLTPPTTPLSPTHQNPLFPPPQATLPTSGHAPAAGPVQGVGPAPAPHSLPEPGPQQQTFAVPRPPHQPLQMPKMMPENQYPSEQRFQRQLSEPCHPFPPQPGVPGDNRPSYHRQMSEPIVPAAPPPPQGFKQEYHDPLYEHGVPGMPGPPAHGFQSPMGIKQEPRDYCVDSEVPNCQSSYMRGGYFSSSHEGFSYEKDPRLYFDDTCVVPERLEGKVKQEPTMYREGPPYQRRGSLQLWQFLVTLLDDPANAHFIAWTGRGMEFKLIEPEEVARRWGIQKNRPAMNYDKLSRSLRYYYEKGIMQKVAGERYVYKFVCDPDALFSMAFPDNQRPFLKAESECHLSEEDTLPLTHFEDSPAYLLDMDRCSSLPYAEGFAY
# Method in brief: as §1
# HSF1 = HSF1 (Homo sapiens, UniProt Q00613 1-529); details: protein: recombinant; tags: N-terminal GST; chain copies: 3; dsDNA, one strand shown
# HSF1, sequence (Q00613 whole entry): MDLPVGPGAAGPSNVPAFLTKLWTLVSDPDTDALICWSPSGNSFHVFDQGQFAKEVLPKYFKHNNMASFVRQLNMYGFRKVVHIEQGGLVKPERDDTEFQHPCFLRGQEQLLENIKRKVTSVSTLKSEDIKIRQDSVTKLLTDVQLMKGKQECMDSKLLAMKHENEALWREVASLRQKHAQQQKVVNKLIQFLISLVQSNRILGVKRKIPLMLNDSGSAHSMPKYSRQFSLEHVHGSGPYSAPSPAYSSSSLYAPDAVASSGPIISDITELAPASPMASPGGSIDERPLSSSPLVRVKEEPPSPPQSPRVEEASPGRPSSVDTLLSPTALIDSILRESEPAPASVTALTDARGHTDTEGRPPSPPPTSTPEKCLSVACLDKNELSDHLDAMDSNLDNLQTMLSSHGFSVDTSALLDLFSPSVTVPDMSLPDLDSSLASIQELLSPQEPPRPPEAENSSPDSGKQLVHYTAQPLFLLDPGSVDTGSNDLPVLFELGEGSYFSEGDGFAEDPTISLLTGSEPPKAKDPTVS
# Method in brief: as §1
# SPIC = target: T8, SPIC (Homo sapiens, UniProt Q8N5J4 1-248); details: protein: recombinant; tags: N-terminal GST; dsDNA, one strand shown
# T8 sequence: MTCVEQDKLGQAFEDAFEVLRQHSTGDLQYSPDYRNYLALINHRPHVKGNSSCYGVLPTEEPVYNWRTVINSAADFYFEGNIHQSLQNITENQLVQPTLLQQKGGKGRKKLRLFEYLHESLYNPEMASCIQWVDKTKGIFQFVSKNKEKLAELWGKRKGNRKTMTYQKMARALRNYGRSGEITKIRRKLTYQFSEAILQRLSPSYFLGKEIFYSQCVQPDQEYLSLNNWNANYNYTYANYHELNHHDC
# Method in brief: as §1
# ELF4 = ELF4 (Homo sapiens, UniProt Q99607 1-663); details: protein: recombinant; tags: N-terminal GST; dsDNA, one strand shown
# ELF4, sequence (Q99607 whole entry): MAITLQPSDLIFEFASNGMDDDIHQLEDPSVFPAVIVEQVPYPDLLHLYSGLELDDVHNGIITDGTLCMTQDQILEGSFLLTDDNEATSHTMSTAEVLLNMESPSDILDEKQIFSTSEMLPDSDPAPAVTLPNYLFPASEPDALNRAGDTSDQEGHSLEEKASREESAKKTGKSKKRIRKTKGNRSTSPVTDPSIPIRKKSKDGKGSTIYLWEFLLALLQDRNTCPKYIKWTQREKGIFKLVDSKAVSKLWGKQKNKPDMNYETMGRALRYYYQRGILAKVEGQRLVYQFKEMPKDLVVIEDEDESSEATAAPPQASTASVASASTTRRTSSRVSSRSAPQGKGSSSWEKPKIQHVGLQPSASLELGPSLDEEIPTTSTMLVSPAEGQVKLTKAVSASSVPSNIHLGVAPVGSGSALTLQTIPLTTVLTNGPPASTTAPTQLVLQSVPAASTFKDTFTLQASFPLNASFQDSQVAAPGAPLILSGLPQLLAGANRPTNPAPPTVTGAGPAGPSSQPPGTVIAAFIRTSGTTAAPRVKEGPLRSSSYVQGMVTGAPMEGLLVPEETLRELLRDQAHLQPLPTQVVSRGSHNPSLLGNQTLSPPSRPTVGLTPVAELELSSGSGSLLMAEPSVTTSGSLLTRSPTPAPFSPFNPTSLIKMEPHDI
# Method in brief: as §1
# ELK4 = target: T9, ELK4 (Homo sapiens, UniProt P28324-2 1-405); details: protein: recombinant; tags: N-terminal GST; dsDNA, one strand shown
# T9 sequence: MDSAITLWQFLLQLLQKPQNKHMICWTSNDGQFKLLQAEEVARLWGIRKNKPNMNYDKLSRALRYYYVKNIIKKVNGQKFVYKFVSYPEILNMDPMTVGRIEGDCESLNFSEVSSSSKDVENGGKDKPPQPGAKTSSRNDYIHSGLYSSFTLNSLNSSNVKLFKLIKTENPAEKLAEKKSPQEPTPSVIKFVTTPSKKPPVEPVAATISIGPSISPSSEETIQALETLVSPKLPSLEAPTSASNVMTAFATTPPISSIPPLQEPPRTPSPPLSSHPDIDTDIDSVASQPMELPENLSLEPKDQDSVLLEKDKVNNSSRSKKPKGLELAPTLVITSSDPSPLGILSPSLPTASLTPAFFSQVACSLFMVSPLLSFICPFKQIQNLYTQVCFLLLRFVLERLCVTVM
# Method in brief: as §1
# ETV2 = target: T10, ETV2 (Homo sapiens, UniProt O00321 1-342); details: protein: recombinant; tags: N-terminal GST; dsDNA, one strand shown
# T10 sequence: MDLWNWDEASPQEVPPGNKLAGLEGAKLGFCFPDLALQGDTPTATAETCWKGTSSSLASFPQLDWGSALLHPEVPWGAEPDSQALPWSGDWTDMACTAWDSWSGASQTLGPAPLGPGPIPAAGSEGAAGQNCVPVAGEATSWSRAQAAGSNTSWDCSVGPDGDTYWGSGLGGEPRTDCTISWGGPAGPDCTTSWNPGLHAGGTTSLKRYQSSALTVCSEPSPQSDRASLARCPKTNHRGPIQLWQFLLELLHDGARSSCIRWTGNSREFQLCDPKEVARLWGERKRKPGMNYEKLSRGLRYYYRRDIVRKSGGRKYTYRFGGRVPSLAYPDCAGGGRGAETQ
# Method in brief: as §1
# ELF3 = target: T11, ELF3 (Homo sapiens, UniProt P78545 1-371); details: protein: recombinant; tags: N-terminal GST; dsDNA, one strand shown
# T11 sequence: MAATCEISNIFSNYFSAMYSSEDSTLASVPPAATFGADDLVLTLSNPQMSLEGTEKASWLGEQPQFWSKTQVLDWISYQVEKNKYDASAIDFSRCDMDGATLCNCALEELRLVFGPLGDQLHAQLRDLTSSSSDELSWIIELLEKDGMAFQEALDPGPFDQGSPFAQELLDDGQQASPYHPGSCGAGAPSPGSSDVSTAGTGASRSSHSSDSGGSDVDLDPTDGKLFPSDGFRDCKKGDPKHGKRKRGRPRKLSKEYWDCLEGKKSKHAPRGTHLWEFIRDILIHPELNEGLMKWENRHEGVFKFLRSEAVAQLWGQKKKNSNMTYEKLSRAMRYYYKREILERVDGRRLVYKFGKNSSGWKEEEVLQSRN
# Method in brief: as §1
# CRX = CRX (Homo sapiens, UniProt O43186 1-299); details: protein: recombinant; tags: N-terminal GST; dsDNA, one strand shown
# CRX, sequence (O43186 whole entry): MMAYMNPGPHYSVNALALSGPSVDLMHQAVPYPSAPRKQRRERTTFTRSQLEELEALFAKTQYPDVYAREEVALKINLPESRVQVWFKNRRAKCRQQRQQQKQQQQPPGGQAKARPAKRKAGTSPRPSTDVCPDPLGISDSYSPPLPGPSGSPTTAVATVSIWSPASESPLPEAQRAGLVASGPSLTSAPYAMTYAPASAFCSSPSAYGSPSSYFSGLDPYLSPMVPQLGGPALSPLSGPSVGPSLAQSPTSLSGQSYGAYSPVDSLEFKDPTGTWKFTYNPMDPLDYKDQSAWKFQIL
# Method in brief: as §1
# ETV1 = ETV1 (Homo sapiens, UniProt P50549 1-477); details: protein: recombinant; tags: N-terminal GST; dsDNA, one strand shown
# ETV1, sequence (P50549 whole entry): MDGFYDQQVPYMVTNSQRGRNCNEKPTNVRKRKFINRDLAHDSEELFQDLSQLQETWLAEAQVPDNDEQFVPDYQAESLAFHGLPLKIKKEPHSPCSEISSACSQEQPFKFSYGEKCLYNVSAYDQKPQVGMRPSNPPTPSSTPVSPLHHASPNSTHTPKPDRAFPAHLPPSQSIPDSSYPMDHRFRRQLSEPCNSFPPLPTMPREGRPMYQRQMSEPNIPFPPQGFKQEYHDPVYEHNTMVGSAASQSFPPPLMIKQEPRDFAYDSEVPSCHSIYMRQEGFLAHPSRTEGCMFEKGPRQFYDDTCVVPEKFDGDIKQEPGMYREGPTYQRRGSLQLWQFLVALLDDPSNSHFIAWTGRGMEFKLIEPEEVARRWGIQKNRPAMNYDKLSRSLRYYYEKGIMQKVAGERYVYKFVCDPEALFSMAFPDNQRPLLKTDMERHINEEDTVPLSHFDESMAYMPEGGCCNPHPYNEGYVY
# Method in brief: as §1
sequence,measurement,setting,value
CATTCC,binding signal,FLI1,"1.29 fold enrichment (6-mer frequency, TF over GST control)"
same,binding signal,ELK1,"1.2 fold enrichment (6-mer frequency, TF over GST control)"
same,binding signal,GABPA,"1.27 fold enrichment (6-mer frequency, TF over GST control)"
same,binding signal,ERG,"1.25 fold enrichment (6-mer frequency, TF over GST control)"
same,binding signal,ELF1,"1.25 fold enrichment (6-mer frequency, TF over GST control)"
same,binding signal,EHF,"1.19 fold enrichment (6-mer frequency, TF over GST control)"
same,binding signal,SPI1,"1.25 fold enrichment (6-mer frequency, TF over GST control)"
same,binding signal,SPIB,"1.3 fold enrichment (6-mer frequency, TF over GST control)"
same,binding signal,ELK3,"1.3 fold enrichment (6-mer frequency, TF over GST control)"
same,binding signal,FEV,"1.21 fold enrichment (6-mer frequency, TF over GST control)"
same,binding signal,ETV5,"1.29 fold enrichment (6-mer frequency, TF over GST control)"
same,binding signal,HSF1,"1.67 fold enrichment (6-mer frequency, TF over GST control)"
same,binding signal,SPIC,"1.11 fold enrichment (6-mer frequency, TF over GST control)"
same,binding signal,ELF4,"1.27 fold enrichment (6-mer frequency, TF over GST control)"
same,binding signal,ELK4,"1.28 fold enrichment (6-mer frequency, TF over GST control)"
same,binding signal,ETV2,"1.31 fold enrichment (6-mer frequency, TF over GST control)"
same,binding signal,ELF3,"1.2 fold enrichment (6-mer frequency, TF over GST control)"
same,binding signal,CRX,"1.07 fold enrichment (6-mer frequency, TF over GST control)"
same,binding signal,ETV1,"1.19 fold enrichment (6-mer frequency, TF over GST control)"
